Screening data as filed in PubChem.
MRP resist rev: MRP-mediated drug resistance reversal; H69AR cells + 2 uM doxorubicin, CellTiter-Glo, 72 h; differential viability (reversal), % at 10 µM; actives 0.04% (n = 85,000);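 active means viability drop by adding the cancer drug above about 55%, with treated viability meeting a 40% cutoff, limit read from the data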;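 further: larger differential means the compound sensitizes cells more to doxorubicin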
ERa SRC1 inh: ER-alpha (human) coactivator binding inhibition; P03372; TR-FRET ER-alpha LBD / SRC-1 peptide, estradiol-bound; actives 1.7% (n = 86,000); AID 629; inhibition, % at 25.6 µM; in the data active means inhibition above about 50%
Target sequence (P03372 whole entry, looked up, the tested form may be a part): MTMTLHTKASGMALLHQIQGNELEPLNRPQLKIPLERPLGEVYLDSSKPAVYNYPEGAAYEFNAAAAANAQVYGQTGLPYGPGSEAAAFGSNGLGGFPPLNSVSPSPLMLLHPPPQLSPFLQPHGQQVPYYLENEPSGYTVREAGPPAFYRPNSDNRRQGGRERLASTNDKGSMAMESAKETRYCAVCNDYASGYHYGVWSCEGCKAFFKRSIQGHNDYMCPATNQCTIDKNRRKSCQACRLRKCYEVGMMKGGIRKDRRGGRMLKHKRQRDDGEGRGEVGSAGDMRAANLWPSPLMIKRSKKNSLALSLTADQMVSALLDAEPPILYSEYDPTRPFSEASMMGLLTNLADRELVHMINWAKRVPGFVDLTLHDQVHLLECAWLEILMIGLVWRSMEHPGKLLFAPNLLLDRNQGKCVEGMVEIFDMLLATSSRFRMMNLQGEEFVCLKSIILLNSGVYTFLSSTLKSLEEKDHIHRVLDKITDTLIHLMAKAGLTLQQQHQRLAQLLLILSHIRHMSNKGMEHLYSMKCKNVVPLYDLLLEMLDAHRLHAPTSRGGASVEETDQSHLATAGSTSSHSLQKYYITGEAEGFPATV
MRP-1 activ: activates MRP-1. actives 0.61% (n = 140,000). viability increase, % at 10 µM. H69AR cells + doxorubicin, viability rescue, CellTiter-Glo;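 active means viability gain under doxorubicin at or above a set limit, the compound median plus 3 SD, cut at about 4.7% in these data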;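 further: MRP-1 overexpressing cells given doxorubicin 25 µM after compound pretreatment; 18-22 h compound pretreatment then 72 h with doxorubicin before readout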
ERa SRC1 pot: ER-alpha (human) coactivator binding potentiation; AID 639; actives 1.3% (n = 86,000); coactivator binding (% of control), % at 25.6 µM; P03372; TR-FRET ERalpha-LBD/SRC-Cy5 coactivator binding, 2 h; 100 = basal binding, no effect; in the data active means activity above about 200%;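 further: binding measured in presence of low estradiol as agonist stimulus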
ERb coact inh: ER-beta (human) coactivator binding inhibition | actives 1.3% (n = 86,000) | Q92731 | inhibition, % at 25.6 µM | TR-FRET ER-beta LBD / SRC1-Cy5 peptide binding; receptor agonist-loaded with 1 µM estradiol;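 active means compounds whose percent inhibition of the receptor-coactivator binding signal exceeds about 50% in the single-dose screen, limit read from the data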
A number is an active result; n = inactive; x = no result given; [ ] = dose if it differs, or a comment. In the library only some 2.7% were active in any assay of this set; here they are far more common.

SMILES	MRP resist rev	ERa SRC1 inh	MRP-1 activ	ERa SRC1 pot	ERb coact inh
CCCCn1nnc(NC(=S)NC(=O)c2cccs2)n1	x	x	8.8	x	x
O=C(COC(=O)CCNS(=O)(=O)c1ccc(Cl)cc1)NCc1ccco1	n	n	n	n	n
COc1ccccc1NS(=O)(=O)c1cc(NC(=O)c2ccc3c(c2)OCCO3)ccc1C	x	x	n	x	x
CCN(CC)C(=O)C1CCCN(C(=O)Nc2ccc(NC(=O)N3CCCC(C(=O)N(CC)CC)C3)cc2)C1 (centres undefined)	n	n	n	n	n
CCOC(=O)c1c(NC(C)=O)sc2c(OC)c(Br)ccc12	n	n	n	n	n
COc1ccc(NC(=O)Nc2ccc(OC)cc2)cc1	n	n	n	n	n
COc1cc(NC(C)CCCN)c2ncccc2c1Oc1ccccc1 (centres undefined)	x	x	n	x	x
Cc1ccccc1Cn1nc(C)c(NC(=O)c2noc3c2CC(C(C)(C)C)CC3)c1C (centres undefined)	n	n	n	n	n
Cn1c(CN2CCCC2)nc2cc(NC(=O)c3cccs3)ccc21	x	x	n	x	x
COc1cc(OC)cc(-c2nnc(Nc3nc4c(F)cccc4s3)o2)c1	n	n	n	436[fluorescence artefact?]	n
COc1cccc(CN(C)CC(=O)NC(=O)NCc2ccco2)c1	n	57.5[fluorescence artefact?]	n	n	n
CCOc1ccccc1C(=O)Nc1cccc(-c2nnc(-c3ccccc3)o2)c1	n	n	n	316.5[fluorescence artefact?]	n
COc1ccc(/C=N/NC(=O)c2ccc(C)cc2)cc1CN1CCN(c2ccc(F)cc2)CC1	x	x	n	x	x
COc1cc(CCC(=O)OCC(=O)Nc2c(C)cc(C)cc2C)cc(OC)c1OC	x	x	n	x	x
CCn1c(C)nc2cc(C(=O)N/N=C/c3ccc(OC)c(O)c3)ccc21	x	x	n	x	x
Cc1ccc(NC(=O)c2cc([N+](=O)[O-])ccc2NCc2cccnc2)cc1	x	x	n	x	x
CCOC(=O)CN1C(=O)C(C)(C)Oc2ccc(C(=O)Nc3ccccc3OC)cc21	n	n	5.3	n	n
COc1ccc(NC(=O)C2CCN(c3cc(-c4ccccc4)nc4ncnn34)CC2)cc1OC	n	n	n	n	n
c1ccc(OCCSc2nc3ccccc3[nH]2)cc1	n	n	5.3	n	n
COc1ccc(N2CCN(CCNC(=O)c3cccn4c(=O)c5ccc(Cl)cc5nc34)CC2)cc1	n	n	x	n	n
CCOC(=O)c1cc2c(N)c(C(=O)c3cc(C#N)c(SC)nc3C)sc2nc1C	n	69[fluorescence artefact?]	n	n	n
c1ccc(OCc2nnnn2-c2ccccc2)cc1	x	x	n	x	x
CC1CCN(C(c2cccs2)c2nnnn2Cc2ccccc2)CC1 (centres undefined)	n	n	n	n	n
COc1ccc2cc3c(N)c(C(=O)NCc4ccco4)sc3nc2c1	n	56.0[fluorescence artefact?]	n	n	n
COc1ccc(/C=C2\SC(=S)N(CCCC(=O)Nc3ccccn3)C2=O)cc1OC	x	x	n	x	x
SMILES	MRP resist rev	ERa SRC1 inh	MRP-1 activ	ERa SRC1 pot	ERb coact inh
CCn1c(=O)cc(OCC(=O)N2CCc3ccccc32)c2ccccc21	n	n	n	211.6[fluorescence artefact?]	n
CC1CCC2(CC1)NC(=O)N(CC(=O)c1ccc[nH]1)C2=O (centres undefined)	n	75	n	n	n
CCOC(=O)CSc1nnc(-c2cccs2)n1-c1ccccc1	n	n	n	n	n
CCOC(=O)c1c(OCC)[nH]c2c1cc(O)c1ccccc12	n	97.4[fluorescence artefact?]	n	n	99.1[fluorescence artefact?]
O=C(NC(=S)Nc1ccccc1N1CCOCC1)c1ccc(-c2cccc(Cl)c2)o1	x	x	5.2	x	x
COc1ccccc1/C=c1\sc2nc(-c3ccco3)nn2c1=O	n	74.2	n	n	67.5[fluorescence artefact?]
COc1ccc(-c2cc(-c3ccc(OC)cc3)c(C#N)c(SC)n2)cc1	n	n	n	458[fluorescence artefact?]	n
CN(C)c1ccc(N=Cc2ccco2)cc1	n	n	n	n	70
C=CCn1c(=N)n(CC(=O)c2ccc(Br)s2)c2ccccc21	x	x	n	x	x
Cc1nn(C)c(C)c1NC(=O)CSc1nc(-c2ccccc2Cl)nc2c1cnn2-c1ccccc1	n	73.5[fluorescence artefact?]	n	n	n
CCCOC(=O)c1sc2nc3c(cc2c1N)C(=O)CCC3	n	n	n	n	n
COc1cccc(-c2cc(C(=O)Nc3cc(C)on3)no2)c1	n	n	n	428[fluorescence artefact?]	n
Nc1nc(Nc2cccc3ccccc23)nc(C2CCCC2=O)n1 (centres undefined)	n	n	n	261[fluorescence artefact?]	n
c1ccc(-c2cc(-c3nn4c(-c5ccco5)nnc4s3)c3ccccc3n2)cc1	n	70[fluorescence artefact?]	n	n	54[fluorescence artefact?]
CCOC(=O)C1CCN(C(=S)Nc2cc(OC)c(OC)cc2C(=O)OC)CC1	n	n	n	n	n
COC(=O)C1C2C=CC3(CN(CC4CCCO4)C(=O)C13)O2 (centres undefined)	n	n	n	n	n
O=C(Oc1ccccc1C(=O)Nc1ccccc1)c1ccc(Br)c([N+](=O)[O-])c1	x	x	n	x	x
Cc1c(C(=O)N2CCN(c3ccccc3)CC2)sc2ncnc(N3CCN(c4ccccc4)CC3)c12	n	n	x	400[fluorescence artefact?]	n
Cc1ccc(-c2nnc3ccc(SCC(=O)N4CCCc5ccccc54)nn23)cc1	x	x	n	x	x
CCNc1nc(NC(C)C)nc(N(n2cnnc2)S(=O)(=O)c2ccc(C)cc2)n1	x	x	n	x	x
COCC(=O)Nc1nnc(Cc2ccc(OC)cc2)s1	n	n	n	n	54.8
CCC(C)C(NC(=O)C(N)CC(C)C)C(=O)NC(CCC(=O)OCc1ccccc1)C(N)=O (centres undefined)	n	n	n	211	n
Clc1ccc2oc(-c3cccnc3NCc3ccccc3)nc2c1	x	x	n	x	x
CCN(CC)CCNC(=O)c1cc(Cl)c(N)cc1OC	n	n	n	n	56
Cc1cc(C)c(S(=O)(=O)/N=C2\C=CC(=O)C(Cl)=C2)c(C)c1	n	70	n	n	61
SMILES	MRP resist rev	ERa SRC1 inh	MRP-1 activ	ERa SRC1 pot	ERb coact inh
Cc1ccc(C(=O)N2CCN(c3ccc(NC(=O)CSc4ccc(Cl)cc4)cc3)CC2)cc1	x	x	n	x	x
COc1ccc(NC(=O)Nc2ccc(N(C)C)cc2)cc1	n	n	n	n	51.7[fluorescence artefact?]
S=c1[nH]nc(C2CCCCC2)n1/N=C/c1cccs1	x	x	n	x	x
O=C(CCCCCn1c(=S)[nH]c2cc3c(cc2c1=O)OCO3)N1CCN(Cc2ccccc2)CC1	n	n	n	n	n
Cc1cc(C)cc(NC(=O)C2CCCN(c3nccc(C)n3)C2)c1 (centres undefined)	n	n	n	n	n
COc1ccc(Cc2nnc(NC(=O)CSc3ccccc3)s2)cc1	x	x	n	x	x
CC(=O)C1=C(C)NC(SCC(=O)c2ccc(-c3ccccc3)cc2)=C(C#N)C1c1cccnc1 (centres undefined)	n	n	n	355[fluorescence artefact?]	n
NC(N)=NS(=O)(=O)c1ccc(NC(=S)NC(=O)c2sc3ccccc3c2Cl)cc1	x	x	n	x	x
COc1ccc(N(CC(=O)NCc2ccco2)S(C)(=O)=O)cc1	n	n	n	n	99.0[fluorescence artefact?]
CCOc1c(Cl)cc(CNCC(C)C)cc1Cl	n	n	n	n	n
Cc1nn(C)c(C)c1NC(=O)CSc1nc(C2CC2)nc2c1cnn2-c1ccccc1	77.8	n	n	n	n
Cc1ccc(C(=O)C(OC(=O)CN2C(=O)c3ccccc3C2=O)c2ccccc2)cc1C (centres undefined)	x	x	n	x	x
CCS(=O)(=O)N1CCC(C(=O)N2CCc3ccccc3C2)CC1	n	n	n	245.1[fluorescence artefact?]	n
